How the values were obtained:
[1] = biological target: Mitogen-activated protein kinase 3 (Homo sapiens) (UniProt P27361); details: at 1 µM;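 also: values are mean percent inhibition of MAPK3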
[2] = biological target: SRSF protein kinase 3 (Homo sapiens) (UniProt Q9UPE1); details: at 0.1 µM
[3] = biological target: SRSF protein kinase 3 (Homo sapiens) (UniProt Q9UPE1); details: at 1 µM
[4] = biological target: Mitogen-activated protein kinase 14 (Homo sapiens) (UniProt Q16539); details: at 0.1 µM
[5] = biological target: Mitogen-activated protein kinase 14 (Homo sapiens) (UniProt Q16539); details: at 1 µM
[6] = biological target: Mitogen-activated protein kinase 11 (Homo sapiens) (UniProt Q15759); details: at 0.1 µM
[7] = biological target: Mitogen-activated protein kinase 11 (Homo sapiens) (UniProt Q15759); details: at 1 µM
[8] = biological target: T1, Mitogen-activated protein kinase 13 (Homo sapiens) (UniProt O15264); details: at 0.1 µM
T1 sequence (whole entry): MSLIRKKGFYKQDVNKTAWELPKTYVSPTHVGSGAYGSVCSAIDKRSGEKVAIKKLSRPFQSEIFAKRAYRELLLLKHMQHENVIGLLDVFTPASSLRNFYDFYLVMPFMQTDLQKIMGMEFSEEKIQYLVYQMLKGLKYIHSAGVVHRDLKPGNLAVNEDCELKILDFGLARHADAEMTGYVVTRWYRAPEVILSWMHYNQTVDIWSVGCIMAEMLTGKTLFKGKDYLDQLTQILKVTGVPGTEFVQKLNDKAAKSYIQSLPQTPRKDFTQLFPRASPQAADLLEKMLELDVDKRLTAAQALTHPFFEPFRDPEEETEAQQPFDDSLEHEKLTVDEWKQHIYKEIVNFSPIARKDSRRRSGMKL

[9] = biological target: T1, Mitogen-activated protein kinase 13 (Homo sapiens); details: at 1 µM
[10] = biological target: T2, Mitogen-activated protein kinase 12 (Homo sapiens) (UniProt P53778); details: at 0.1 µM
T2 sequence (whole entry): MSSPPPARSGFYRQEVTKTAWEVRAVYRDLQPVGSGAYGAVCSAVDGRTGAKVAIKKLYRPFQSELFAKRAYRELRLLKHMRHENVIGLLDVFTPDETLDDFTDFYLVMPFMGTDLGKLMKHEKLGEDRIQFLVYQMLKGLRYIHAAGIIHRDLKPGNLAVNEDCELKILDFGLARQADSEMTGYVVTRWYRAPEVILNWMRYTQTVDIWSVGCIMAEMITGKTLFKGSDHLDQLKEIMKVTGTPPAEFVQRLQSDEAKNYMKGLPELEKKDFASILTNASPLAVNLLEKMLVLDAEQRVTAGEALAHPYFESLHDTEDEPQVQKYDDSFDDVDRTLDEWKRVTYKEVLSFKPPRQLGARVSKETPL

Sequence of Mitogen-activated protein kinase 11 (Homo sapiens) (Q15759 whole entry): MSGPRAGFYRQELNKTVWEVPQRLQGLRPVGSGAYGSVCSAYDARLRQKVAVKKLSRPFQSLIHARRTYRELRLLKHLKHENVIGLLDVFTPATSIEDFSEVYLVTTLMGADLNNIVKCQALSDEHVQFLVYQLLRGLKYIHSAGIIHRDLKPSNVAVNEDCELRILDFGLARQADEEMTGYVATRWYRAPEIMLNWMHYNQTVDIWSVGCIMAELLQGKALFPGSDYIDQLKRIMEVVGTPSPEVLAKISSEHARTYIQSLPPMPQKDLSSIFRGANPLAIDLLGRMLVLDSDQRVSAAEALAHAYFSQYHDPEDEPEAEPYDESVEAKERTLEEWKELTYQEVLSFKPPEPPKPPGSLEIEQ
Sequence of SRSF protein kinase 3 (Homo sapiens) (Q9UPE1 whole entry): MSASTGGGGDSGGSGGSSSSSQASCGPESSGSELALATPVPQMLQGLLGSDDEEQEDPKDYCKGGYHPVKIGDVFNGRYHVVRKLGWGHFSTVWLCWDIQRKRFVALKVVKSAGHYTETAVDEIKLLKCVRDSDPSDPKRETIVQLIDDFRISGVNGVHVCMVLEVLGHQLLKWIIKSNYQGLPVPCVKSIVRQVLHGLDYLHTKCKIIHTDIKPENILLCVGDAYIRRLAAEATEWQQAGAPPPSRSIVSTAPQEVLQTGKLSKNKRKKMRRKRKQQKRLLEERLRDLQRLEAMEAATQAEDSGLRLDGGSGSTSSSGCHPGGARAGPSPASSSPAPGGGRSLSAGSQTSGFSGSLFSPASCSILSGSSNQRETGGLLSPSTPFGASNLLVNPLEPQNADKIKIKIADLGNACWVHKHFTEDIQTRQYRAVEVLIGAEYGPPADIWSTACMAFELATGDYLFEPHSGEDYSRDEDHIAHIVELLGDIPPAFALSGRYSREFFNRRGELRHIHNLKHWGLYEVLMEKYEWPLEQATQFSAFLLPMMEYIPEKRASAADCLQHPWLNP
Sequence of Mitogen-activated protein kinase 14 (Homo sapiens) (Q16539 whole entry): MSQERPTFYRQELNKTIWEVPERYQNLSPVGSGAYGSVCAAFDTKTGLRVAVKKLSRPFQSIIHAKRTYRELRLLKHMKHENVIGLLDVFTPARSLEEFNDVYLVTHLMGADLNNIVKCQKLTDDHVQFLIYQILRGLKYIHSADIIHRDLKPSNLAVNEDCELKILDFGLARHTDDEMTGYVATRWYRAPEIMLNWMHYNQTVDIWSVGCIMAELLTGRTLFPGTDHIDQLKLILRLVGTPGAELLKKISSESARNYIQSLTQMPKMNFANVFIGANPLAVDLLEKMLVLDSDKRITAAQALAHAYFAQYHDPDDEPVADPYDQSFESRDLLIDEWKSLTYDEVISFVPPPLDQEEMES
Sequence of Mitogen-activated protein kinase 3 (Homo sapiens) (P27361 whole entry): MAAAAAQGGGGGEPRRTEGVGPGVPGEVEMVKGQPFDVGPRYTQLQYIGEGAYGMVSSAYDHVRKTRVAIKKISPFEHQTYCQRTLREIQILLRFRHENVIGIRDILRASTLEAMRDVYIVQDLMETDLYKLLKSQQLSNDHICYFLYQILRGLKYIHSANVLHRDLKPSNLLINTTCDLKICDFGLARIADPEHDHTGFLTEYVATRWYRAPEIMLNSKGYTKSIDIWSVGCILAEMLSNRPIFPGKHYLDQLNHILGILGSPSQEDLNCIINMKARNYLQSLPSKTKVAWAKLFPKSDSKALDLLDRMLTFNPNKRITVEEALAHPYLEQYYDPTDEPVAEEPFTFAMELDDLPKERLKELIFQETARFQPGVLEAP

Compound | inhibition [1] [%] | inhibition [2] [%] | inhibition [3] [%] | inhibition [4] [%] | inhibition [5] [%] | inhibition [6] [%] | inhibition [7] [%] | inhibition [8] [%] | inhibition [9] [%] | inhibition [10] [%]
Cc1nc(-c2ccccc2)n2nc(NCCCN3CCOCC3)ncc12 | 1.02 | -0.13 | -0.34 | 3.9 | 3.71 | 1.59 | 2.11 | 1.83 | 1.77 | 1.57
COC(=O)c1cncc(/C=C/c2c(C)cc(O)cc2C)c1 | 3.36 | 1.31 | 1.48 | 1.5 | 5.57 | 0.99 | 3.92 | 1.59 | 4.29 | -1.81
COc1cccc(-n2nc(C)c3c(N/N=C(\C)c4ccncc4)ncnc32)c1 | -1.26 | -0.29 | -1.75 | 1.46 | 0.91 | 1.51 | 0.17 | -0.04 | -0.68 | -0.13
[O-][S+]1CCN(Cc2ccc(-c3ccc4ncnc(Nc5ccc(OCc6ccccc6)c(Cl)c5)c4c3)o2)CC1 | 2.24 | -1.59 | 0.03 | 16.9 | 20.8 | 1.98 | 5.76 | 1.28 | 0.19 | 0.47
CCS(=O)(=O)c1ccc(OC)c(Nc2nccc(N(C)c3ccc4c(C)n[nH]c4c3)n2)c1 | 4.25 | -3.37 | -0.4 | 5.92 | 8.09 | 3.01 | 3.67 | 4.71 | 2.73 | 2.34
N#Cc1c(NC(=O)c2ccccc2F)sc2c1CCCC2 | -1.26 | -1.34 | -0.38 | -1.85 | -1.18 | 0.63 | 2.26 | -1.92 | -2.71 | -1.2
O=S(=O)(CCOCc1ccc(-c2ccc3ncnc(Nc4ccc(OCc5cccc(F)c5)c(Cl)c4)c3c2)o1)c1ccccc1 | 1.69 | -0.89 | 1.24 | 0.07 | 0.7 | -0.78 | -0.75 | 1.66 | 1.53 | 1.14
c1ccc(Nc2ncc(-c3ccccc3)o2)cc1 | 4.13 | -1.27 | -0.17 | 9.09 | 11.8 | 5.86 | 5.93 | 4.95 | 4.65 | 2.89
COc1cc(/C=N/Nc2ncnc3c2cnn3C(C)C)ccc1O | 2.88 | -2.39 | -1.29 | 1.82 | 3.92 | 0.99 | 2.61 | 1.12 | 3.06 | 1.85
C[C@@H](Oc1cc(-n2cnc3ccc(OCC4CCN(C)CC4)cc32)sc1C(N)=O)c1ccccc1C(F)(F)F | -0.11 | 0.22 | 0.15 | -2.1 | 1.86 | 1.51 | 3.33 | -2.92 | -3.87 | -1.88
FC(F)(F)c1ccc(-c2nn3ncccc3c2-c2ccnc(Nc3ccc4c(c3)OCCO4)n2)cc1 | 3.1 | 5.92 | 1.12 | 17.1 | 67.5 | 3.8 | 36.8 | 5.26 | 0.38 | 4.31
Cc1ccc2c(-c3ccnc(Nc4cccc(C(F)(F)F)c4)n3)c(-c3ccccc3)nn2n1 | 8.27 | 0.34 | -0.19 | 37.5 | 73.5 | 6.89 | 45.1 | 4.66 | 6.13 | 3.8
COC(=O)c1ccc2c(c1)C(=Cc1cc(Br)c(O)c(Br)c1)C(=O)N2 | 5.46 | 3.56 | -0.06 | 5.88 | 7.6 | 2.64 | 4.68 | 3.43 | 5.81 | 4.05
CN(C)c1cc2c(Nc3ccc4c(cnn4Cc4ccccc4)c3)ncnc2cn1 | -0.93 | -1.42 | -0.9 | 5.84 | 8.31 | 2.35 | 4.06 | 0.05 | 2.47 | 1.3
CCn1c(-c2nonc2N)nc2ccc(F)cc21 | 7.45 | -2.41 | -1.12 | 5.24 | 8.37 | 7.69 | 9.2 | 2.3 | 6.26 | 3.81
NS(=O)(=O)c1ccc(NC=C2C(=O)Nc3ccc4ncsc4c32)cc1 | 28.1 | -0.67 | -0.55 | 5.49 | 18.7 | 9.06 | 27.3 | 1.67 | 9.03 | 1.56
CC(C)c1ccc(Nc2nccc(-c3cnn4ncccc34)n2)cc1 | 3 | -1.04 | 0.7 | -1.86 | 28.2 | 2.54 | 5.44 | 1.62 | 5.42 | -0.84
